Test results from PubChem BioAssay (Tox21).
Inconclusive results are not listed. Calls of active or inactive are those of the source. The call rests on the fitted dose curve; in most records, active means well fitted cell-killing curve with a large enough effect in the repeat runs; inconclusive means weak or mixed curves, or effect the other way; inactive means flat fitted curve, though single readings scatter.

Assay: qHTS assay to identify small molecule HDAC inhibitors - cell viability counter screen (AID 1259365)
Details: HCT-116 viability, CellTiter-Glo ATP luminescence, 2 h; series mostly up to 92.4 µM; activity change, negative = cytotoxicity: at the top concentration
Procedure, shortened: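 CellTiter-Glo luminescence (30 min, room temperature) reported viability after a 2 h compound exposure at 37 C. Cells: wild-type HCT-116, 1,500 per well, seeded the night before.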
Further: nearly all actives have a fitted effect of over 50% in size.
On the % scale 0 is the no-effect control and ±100 the full control effect.

Question: For `Cc1cnc(C)c(C)n1`, which “activity change, negative = cytotoxicity” value is on record?
Answer: 0.982% (inactive)

Question: With `OC(CCCN1CCCCC1)(c1ccccc1)c1ccccc1` as the molecule, how does the “activity change, negative = cytotoxicity” value read?
Answer: 2.36% [at 42.5 µM] (inactive)

Question: Which “activity change, negative = cytotoxicity” value does the source give for `CO[C@H]1C=CO[C@@]2(C)Oc3c(C)c(O)c4c(O)c(c5c(c4c3C2=O)=NC2(CCN(CC(C)C)CC2)N=5)NC(=O)/C(C)=C\C=C/[C@H](C)[C@H](O)[C@@H](C)[C@@H](O)[C@@H](C)[C@H](OC(C)=O)[C@@H]1C` here?
Answer: -13.5% (inactive)

Question: Which “activity change, negative = cytotoxicity” value does the source give for `O=C(N/N=C/c1ccc([N+](=O)[O-])o1)c1ccc(O)cc1` here?
Answer: -8.96% [at 42.5 µM] (inactive)

Question: Which “activity change, negative = cytotoxicity” value does the source give for `CCC(=O)Oc1ccc(/C(CC)=C(\CC)c2ccc(OC(=O)CC)cc2)cc1` here?
Answer: 8.41% (inactive)

Question: Which activity change, negative = cytotoxicity does the source give for `[O]=[Bi]` here?
Answer: -2.43% [at 8.39 µM] (inactive)

Question: Which “activity change, negative = cytotoxicity” value does the source give for `CCc1cccc(N(C)C(N)=Nc2cccc3ccccc23)c1` here?
Answer: -7.72% [at 42.5 µM] (inactive)

Question: With `CCCCCCCC/C=C\CCCCCCCC(=O)OC(CO)CO` as the molecule, how does the “activity change, negative = cytotoxicity” value read?
Answer: -0.516% (inactive)

Question: Which “activity change, negative = cytotoxicity” value does the source give for `C[C@]12CCC(=O)C=C1C=C[C@@H]1[C@@H]2CC[C@@]2(C)[C@H]1CC[C@@]21CCC(=O)O1` here?
Answer: -3.15% [at 42.5 µM] (inactive)

Question: Which “activity change, negative = cytotoxicity” value does the source give for `CNCCCC1c2ccccc2C=Cc2ccccc21` here?
Answer: -0.98% [at 42.5 µM] (inactive)

Question: Which “activity change, negative = cytotoxicity” value does the source give for `CCC(Cc1ccccc1)(C(=O)c1ccc(N2CCOCC2)cc1)N(C)C` (stereo not given) here?
Answer: -1.97% (inactive)

Question: With `CC1=C(/C=C/C(C)=C\C=C\C(C)=C\C(=O)O)C(C)(C)CCC1` as the molecule, how does the “activity change, negative = cytotoxicity” value read?
Answer: 8.92% (inactive)

Question: For `C=CC(=O)NCOCC(C)C`, which “activity change, negative = cytotoxicity” value is on record?
Answer: 7.85% (inactive)

Question: Which “activity change, negative = cytotoxicity” value does the source give for `COc1cc2c(N3CCN(C(=O)Nc4ccc(OC(C)C)cc4)CC3)ncnc2cc1OCCCN1CCCCC1` here?
Answer: -2.71% [at 42.5 µM] (inactive)

Question: With `C=CC(C)(C)CC(=O)OC` as the molecule, how does the “activity change, negative = cytotoxicity” value read?
Answer: 6.47% (inactive)

Question: For `CC1(C)C(=O)N(Br)C(=O)N1Cl`, which “activity change, negative = cytotoxicity” value is on record?
Answer: 0.449% (inactive)

Question: With `CCNC(=O)N1CCN(CCCC(c2ccc(F)cc2)c2ccc(F)cc2)CC1` as the molecule, how does the “activity change, negative = cytotoxicity” value read?
Answer: -0.878% [at 42.5 µM] (inactive)

Question: For `O=S(=O)(c1ccccc1)c1ccc(Cl)cc1`, which “activity change, negative = cytotoxicity” value is on record?
Answer: -1.21% (inactive)

Question: Which “activity change, negative = cytotoxicity” value does the source give for `CC(=N\O)/C(C)=N/O` here?
Answer: -0.939% (inactive)

Assay: qHTS assay to identify small molecule agonists of the sonic hedgehog signaling (Shh) pathway - cell viability counter screen (AID 1259366); further: potency means the concentration at half of the fitted maximal effect
Details: NIH/3T3 Gli1-Luc viability, CellTiter-Fluor, 24 h; series mostly up to 92.4 µM; viability change, negative = cytotoxic: at the top concentration
Procedure, shortened: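 Cytotoxicity counter screen: CellTiter-Fluor reagent added after 23 h compound exposure, then 1 h at 37C and fluorescence read. Cells were 3T3 Gli1-Luc, seeded 2,000 per well and dosed 4 h post-plating.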

Question: With `C[C@@H]1C[C@H]2[C@@H]3CCC4=CC(=O)C=C[C@]4(C)[C@@]3(F)[C@@H](O)C[C@]2(C)[C@H]1C(=O)CO` as the molecule, how does the “viability change, negative = cytotoxic” value read?
Answer: -6.26% [at 42.5 µM] (inactive)

Question: With `CC(C)(C)C(=O)O` as the molecule, how does the “viability change, negative = cytotoxic” value read?
Answer: -0.49% (inactive)

Question: With `CCCCCCOC(=O)CCCCCCCC(=O)OCCCCCC` as the molecule, how does the “viability change, negative = cytotoxic” value read?
Answer: 3.29% (inactive)

Question: With `C[C@@H]1C[C@H]2[C@@H]3CCC4=CC(=O)C=C[C@]4(C)[C@@]3(F)[C@@H](O)C[C@]2(C)[C@@]1(O)C(=O)CO` as the molecule, how does the “viability change, negative = cytotoxic” value read?
Answer: 12.9% (inactive)

Question: With `O=C(N[C@@H](c1ccccc1)[C@@H]1CCCCN1)c1cccc(C(F)(F)F)c1Cl` as the molecule, how does the Potency read?
Answer: 30.6 µM (active)

Question: Which “viability change, negative = cytotoxic” value does the source give for `CO[C@H]1O[C@H](CO)[C@@H](O)[C@H](O)[C@H]1O` here?
Answer: 1.82% (inactive)

Question: Which “viability change, negative = cytotoxic” value does the source give for `CC1(C)C2=CCCC(C)(C)[C@]23CC[C@H]1C3` here?
Answer: -11.1% (inactive)

Question: Which “viability change, negative = cytotoxic” value does the source give for `CCOC(=O)N1CCC(n2c(=O)[nH]c3cc(Cl)ccc32)CC1` here?
Answer: -1.06% [at 42.5 µM] (inactive)

Question: Which “viability change, negative = cytotoxic” value does the source give for `C=CC(=C)CCCC(C)(C)OC(C)=O` here?
Answer: -24.8% (inactive)

Question: For `Cc1cnc(C)c(C)n1`, which “viability change, negative = cytotoxic” value is on record?
Answer: 6.97% (inactive)

Question: With `OC(CCCN1CCCCC1)(c1ccccc1)c1ccccc1` as the molecule, how does the “viability change, negative = cytotoxic” value read?
Answer: -18.6% [at 42.5 µM] (inactive)

Question: For `O=C(N/N=C/c1ccc([N+](=O)[O-])o1)c1ccc(O)cc1`, which Potency is on record?
Answer: 29.8 µM (active)

Question: Which “viability change, negative = cytotoxic” value does the source give for `CCC(=O)Oc1ccc(/C(CC)=C(\CC)c2ccc(OC(=O)CC)cc2)cc1` here?
Answer: 5.87% (inactive)

Question: With `CCc1cccc(N(C)C(N)=Nc2cccc3ccccc23)c1` as the molecule, how does the “viability change, negative = cytotoxic” value read?
Answer: -24.8% [at 42.5 µM] (inactive)

Question: Which “viability change, negative = cytotoxic” value does the source give for `CCCCCCCC/C=C\CCCCCCCC(=O)OC(CO)CO` here?
Answer: 0.658% (inactive)

Question: Which “viability change, negative = cytotoxic” value does the source give for `C[C@]12CCC(=O)C=C1C=C[C@@H]1[C@@H]2CC[C@@]2(C)[C@H]1CC[C@@]21CCC(=O)O1` here?
Answer: 20.6% [at 42.5 µM] (inactive)

Question: Which “viability change, negative = cytotoxic” value does the source give for `CCC(Cc1ccccc1)(C(=O)c1ccc(N2CCOCC2)cc1)N(C)C` (stereo not given) here?
Answer: 1.7% (inactive)

Question: With `C=CC(=O)NCOCC(C)C` as the molecule, how does the “viability change, negative = cytotoxic” value read?
Answer: -4.38% (inactive)

Question: With `C=CC(C)(C)CC(=O)OC` as the molecule, how does the “viability change, negative = cytotoxic” value read?
Answer: 0.348% (inactive)

Question: With `O=S(=O)(c1ccccc1)c1ccc(Cl)cc1` as the molecule, how does the “viability change, negative = cytotoxic” value read?
Answer: 1.38% (inactive)

Question: Which “viability change, negative = cytotoxic” value does the source give for `CC(=N\O)/C(C)=N/O` here?
Answer: 1.09% (inactive)
